Experimental findings from PubChem BioAssay AID1460 (National Center for Advancing Translational Sciences (NCATS), 2008) are described below.

Out of some 270,000 compounds screened, about 5,800 (2.1%) were called active. Inconclusive results (about 16%) are left out. Many of the other results were omitted from the sample, so actives are more common in it than they were. A number with no mark means an inactive call. The call rests on the fitted dose curve; in most records, active means well fitted inhibition curve with a large enough effect; inconclusive means small, poorly fitted or top-dose-only effect; inactive means flat fitted curve, though single readings scatter.
On the % scale 0 is the no-effect control and ±100 the full control effect; potency means the concentration at half of the fitted maximal effect.

Chain of Microtubule-associated protein tau (Homo sapiens) (P10636 561-689 P618L limits assumed): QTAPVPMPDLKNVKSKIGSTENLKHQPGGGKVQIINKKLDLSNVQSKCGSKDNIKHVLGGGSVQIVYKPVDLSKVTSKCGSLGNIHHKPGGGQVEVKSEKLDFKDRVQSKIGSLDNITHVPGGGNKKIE

The test deals with Microtubule-associated protein tau (Homo sapiens) (UniProt P10636). Nature of the test: qHTS for Inhibitors of Tau Fibril Formation, Thioflavin T Binding. Further: nearly all actives have a fitted effect of over 55% in size. The conditions noted are these: recombinant tau K18 P301L, heparin-induced fibrillization, ThT fluorescence; series mostly up to 57.4 µM; activity, negative = inhibition: at the top concentration. Put shortly:
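ThT emission at 510 nm, taken 1 hr after adding 30 uM dye, quantifies aggregates formed when 20 uM heparin acts on human tau K18 P301L for 6 hr at 37 C.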
A general note: In qHTS, concentration-response curves come from the screen itself.
With `CCn1cc(C(=O)N2CCN(c3cc(C)ccc3C)CC2)c(=O)c2cc(S(=O)(=O)N(C)C3CCCCC3)ccc21`, the “activity, negative = inhibition” value was -17%.
On the same count and under the same terms, to `O=C(CCS(=O)(=O)c1ccccc1)N(Cc1cccnc1)c1nc2c(F)cccc2s1` belongs -5.97%.
Turning to `CCc1ccc(NC(=O)CCCc2nnc3n(CCCOC)c(=O)c4sccc4n23)cc1`, the “activity, negative = inhibition” value was -2.94%.
Take `CSc1ccccc1NC(=O)CN(C)CC(=O)Nc1ccc(Cl)cc1[N+](=O)[O-]`: the “activity, negative = inhibition” value is -20.7%.
Regarding `N#Cc1ccccc1Cn1cnc2nc3c(cc2c1=O)CCCC3`, the “activity, negative = inhibition” value was 6.09%.
The same measure, in the same setting: to `O=C(Nc1ccccc1)Nc1ccccc1C(=O)NCc1ccco1` belongs -5.07%; to `CCOC(=O)C1=C(O)CSC1=Nc1cccc(Cl)c1`, -2.64%.
Still for that read-out and setting: to `CCc1nc(NCCO)c(C#N)c2c1CCCC2` belongs -1.9%; to `O=C(CN1CCN(Cc2ccccc2)CC1)NC(c1ccccc1)c1ccccc1`, -6.32%.
The same measure, in the same setting: the value for `Cc1ccc(C)c(N2CCN(c3ccc4cc(S(=O)(=O)N5CCC(C)CC5)ccc4n3)CC2)c1` was 0.595%; that for `Cc1cccc(C(=O)N2c3nc(-c4ccco4)nn3C3(CCCCC3)[C@@H]3CCCC[C@@H]32)c1` was -1.11%.
With `CCOC(=O)c1c(NC(=O)c2cccs2)sc(C)c1C`, the “activity, negative = inhibition” value was 4.08%.
On to `CCN1CCc2c(C#N)c(NCc3ccccc3)nc(NCCO)c2C1`, for which the Potency was 22.4 µM (active).
With `CCCOc1cccc(C(=O)Nc2cccc(NC(=O)c3ccc(C(C)(C)C)cc3)c2)c1`, the “activity, negative = inhibition” value was -1.73%.
Still for that read-out and setting: the value for `CCOC(=O)c1c(NC(=O)c2ccc(S(=O)(=O)N3CCCC(C)C3)cc2)sc2c1CCN(C(C)C)C2` (configuration not stated) was -15.9%.
With `CCOc1ccc(C(=O)/C=C/c2cn(CC(O)CN3CCCCCC3)c3ccccc23)cc1` (configuration not stated), the Potency was 12.6 µM (active).
In the case of `Cc1ccc(C(=O)N/C(=C\c2ccco2)C(=O)N2CCSCC2)cc1C`, the “activity, negative = inhibition” value was -2.66%.
The same measure, in the same setting: the value for `CCOc1ccc(NC(=O)C(=O)NCCc2csc3nc(-c4ccccc4F)nn23)cc1` was -9.2%; that for `COc1ccc(Cn2ccn(Cc3cccc(OC)c3)c(=O)c2=O)cc1` was -1.27%.
With `COc1ccc2c(c1OC)C(=O)OC2Nc1nc(-c2ccccc2)cs1` (configuration not stated), the Potency is 17.8 µM (active).
As for `COC(=O)C1=C(C)N(c2ccc(Br)cc2)C(=O)/C1=C\c1ccco1`, the “activity, negative = inhibition” value is 3.15%.
Take `Cc1ccc(-c2cc(C(=O)N/N=C/C=C/c3ccco3)c3ccccc3n2)cc1C`: the “activity, negative = inhibition” value is -8.53%.
Consider `CN(Cc1ccco1)S(=O)(=O)c1nnc(NC(=O)c2ccccc2)s1`, for which the “activity, negative = inhibition” value is -2.1%.
As to `Cc1cc(C(=O)N/N=C/c2ccc(N3CCOCC3)cc2)c(C)o1`, the Potency is 3.98 µM (active).
As for `CSc1nc(Nc2ccc(F)cc2)cc(-c2ccccc2)n1`, the “activity, negative = inhibition” value was 1.92%.
Same read-out and setting: the value for `CC(=O)N(C)c1ccc(NC(=O)C(F)(F)F)cc1` was -4.07%.
Take `CCC(=O)Nc1ccccc1-c1nc2ccccc2n(CC(=O)Nc2ccc(C)c(C)c2)c1=O`: the “activity, negative = inhibition” value is -4.76%.
The same measure, in the same setting: the value for `CC(C)c1ccc(NS(=O)(=O)c2ccc3[nH]cc(C(=O)NC4CCCC4)c(=O)c3c2)cc1` was 9.63%; that for `Cc1ccc(Nc2c(-c3ccc(C)s3)nc3ccccn23)cc1` was -17.4%; that for `O=C(CN1CCN(c2ccccn2)CC1)N1CCc2ccccc21` was -14.3%.
Consider `COc1ccc(-c2csc(Nc3ccc(O)cc3)n2)cc1`, for which the Potency is 7.94 µM (active).
Consider `COc1ccc(Br)cc1/C=N/n1c(C)nnc1C`, for which the “activity, negative = inhibition” value was -2.94%.
Still for that read-out and setting: the value for `CC1CCC(NS(=O)(=O)c2ccc3c(c2)n(C)c(=O)c(=O)n3C)CC1` (configuration not stated) was -10.1%.
In the case of `COc1ccccc1N1CCN(C2C(=O)c3ccccc3N2C(C)=O)CC1` (configuration not stated), the “activity, negative = inhibition” value is -2.56%.
Take `CC1=C/C(=N\OS(=O)(=O)c2ccccc2)C=CC1=O`: the Potency was 3.16 µM (active).
In the case of `O=C(NNc1c2ccccc2nc2ccccc12)c1cc2ccccc2cc1O`, the Potency was 2 µM (active).
On to `O=C(C1CCC(Cn2c(=O)c3sccc3n(Cc3ccccc3F)c2=O)CC1)N1CCCCC1` (configuration not stated), for which the “activity, negative = inhibition” value is -8.56%.
Take `COc1cc(NC(=O)Cn2c(=O)n(Cc3ccco3)c(=O)c3oc4ccccc4c32)cc(OC)c1`: the “activity, negative = inhibition” value is 8.95%.
The same measure, in the same setting: the value for `CN(C)/C=C1/C(=O)Nc2ccccc21` was -7.07%; that for `O=C(NC1CCCCC1)c1cc([N+](=O)[O-])ccc1N1CCOCC1` was -5.97%.
Consider `CCCN(CCC)C(=O)C1CCCN(c2ncnc3c2nc2n3CCCCC2)C1` (configuration not stated), for which the “activity, negative = inhibition” value was -2.59%.
Still for that read-out and setting: the value for `NC(=O)c1sc2nc3c(c(-c4ccccc4)c2c1N)CCC3` was -18%.
As to `C=CC(C1=CC(=O)C=CC1=O)c1ccc(O)cc1` (configuration not stated), the Potency is 28.2 µM (active).
Regarding `CCCCNC(=O)Nc1c(C)cc(SC#N)cc1C`, the Potency is 22.4 µM (active).
On to `COc1cc(-c2noc(-c3ccc(N4CCCC4)c([N+](=O)[O-])c3)n2)cc(OC)c1OC`, for which the “activity, negative = inhibition” value is 1.35%.
As to `Cc1ccc2nc(SCc3nnc(-c4ccccc4[N+](=O)[O-])o3)c(C#N)cc2c1`, the “activity, negative = inhibition” value is -1.14%.
`COC(=O)CC1=NN(c2ccccc2)C(=O)C1`: the “activity, negative = inhibition” value was -12.9%.
Turning to `Cc1cccc(C2=N/C(=C/c3cccs3)C(=O)O2)c1`, the “activity, negative = inhibition” value is -11.6%.
Take `Cc1cc(Oc2ccccc2)nc(N2CCOCC2)n1`: the “activity, negative = inhibition” value was -5.46%.
On the same count and under the same terms, to `COc1cccc2c1cc1c(=O)n(CC(=O)N3CCN(c4cccc(Cl)c4)CC3)nc(C)n12` belongs 2.8%; to `CCCCc1nc(NCc2ccccc2)c(C#N)c2c1CCCC2`, -11.9%.
Same read-out and setting: the value for `Cc1cc(C)c(NC(=O)CSc2nc3nccnc3c(=O)n2CCc2c[nH]c3ccccc23)c(C)c1` was -9.71%; that for `CCCS(=O)(=O)N1CCC(n2c(C(F)(F)F)nc3cccnc32)CC1` was -15.8%; that for `Cn1c(=O)oc2cc(S(=O)(=O)CCC(=O)NCCc3ccc(Cl)cc3)ccc21` was -5.87%.
Same read-out and setting: the value for `CCOc1ccccc1C(=O)Nc1ccc(S(=O)(=O)N2CCCCC2c2cccnc2)cc1` (configuration not stated) was 8.63%; that for `CC(C)CCNC(=O)CSc1nc2ccccc2nc1Cc1ccc(Cl)cc1` was 5.97%.
For `CCOc1ccc(/C(O)=C2\C(=O)C(=O)N(c3ccc(OC)cc3)C2c2ccccc2[N+](=O)[O-])cc1` (configuration not stated), the Potency is 5.01 µM (active).
For `COc1cccc(C(=O)Nc2nnc(S(=O)(=O)N3CCOCC3)s2)c1`, the Potency was 3.16 µM (active).
As to `COc1ccc(-c2csc(NC(=O)CCCc3cccs3)n2)cc1`, the “activity, negative = inhibition” value is -12.1%.
As to `Cc1cc(C)c([N+](=O)[O-])cc1-c1ccc(/C=N/NC(=O)c2nonc2N)o1`, the Potency is 5.01 µM (active).
For the compound `CNc1ccc(SC#N)cc1`, the Potency is 12.6 µM (active).
Turning to `CCCc1nn2c(=O)cc(COC(=O)c3ccc(NC(=O)COc4ccc(F)cc4)cc3)nc2s1`, the “activity, negative = inhibition” value is 3.87%.
The same measure, in the same setting: to `Cc1ccc(-c2nc(C)sc2CC(=O)O)cc1` belongs 4.18%; to `CCOc1ccc(C(c2c(C)[nH][nH]c2=O)c2c(C)[nH][nH]c2=O)cc1OCC`, -16.1%.
Turning to `COc1ccc(-c2nc(SCC(=O)N3CCCCC3C)n[nH]2)cc1` (configuration not stated), the “activity, negative = inhibition” value is -11.1%.
In the case of `COC(=O)c1scc(-c2ccccc2)c1S(=O)(=O)Nc1ccccc1`, the “activity, negative = inhibition” value was -4.33%.
The same measure, in the same setting: the value for `Cc1ccc(-c2cc(-c3coc4ccccc4c3=O)c3c(n2)-c2cc(Cl)ccc2OC3)cc1` was -12.1%.
Consider `O=C(NC(Cc1c[nH]c2ccccc12)C(=O)N/N=C/c1ccc(Br)cc1)c1cccs1` (configuration not stated), for which the “activity, negative = inhibition” value was 1.42%.
As for `CCn1cc(C(=O)NCCc2ccccc2)c(=O)c2cc(S(=O)(=O)N3CCCCCC3)ccc21`, the “activity, negative = inhibition” value is -5.17%.
On the same count and under the same terms, to `Cc1ccc(C)c(NC(CC(=O)c2ccccc2)C(=O)OCC(=O)c2cccs2)c1` (configuration not stated) belongs -13.7%.
In the case of `CCc1nc(-c2cc(S(=O)(=O)N3CCN(c4ccc(OC)cc4)CC3)ccc2OC)no1`, the Potency is 28.2 µM (active).
With `N#C/C(=C\C1=C(N2CCOCC2)C(=C\c2ccccc2)/CC1)C(=O)Nc1ccccc1F`, the Potency is 3.16 µM (active).
For `Cc1ccc(Nc2c(-c3ccc(N(C)C)cc3)nc3nc[nH]n23)cc1`, the Potency was 14.1 µM (active).
Still for that read-out and setting: to `Fc1ccc(Nc2nnns2)cc1` belongs 28.2 µM (active).
As for `CCOC(=O)C1CCCN(S(=O)(=O)c2cc(-c3cc(C)no3)ccc2OC)C1` (configuration not stated), the “activity, negative = inhibition” value was -5.37%.
In the case of `COc1cccc(C(=O)Nc2ccc(N3CCCC3)cc2)c1`, the Potency is 14.1 µM (active).
On to `Cc1ccc(C(=O)NCCNC(=O)c2ccccc2)cc1`, for which the “activity, negative = inhibition” value was -12.8%.
Consider `CCc1ccccc1NC(=O)c1sc2nc3c(cc2c1N)CN(Cc1ccccc1)CC3`, for which the “activity, negative = inhibition” value is -9.56%.
On the same count and under the same terms, to `Cc1ccc(-c2csc(SCC(=O)Nc3cc(C)on3)n2)cc1` belongs -1.99%.
For `CCOc1cccc(/C=N/NC(=S)NCCN2CCOCC2)c1O`, the “activity, negative = inhibition” value was -6.58%.
With `COC(=O)CC1Oc2ccccc2-n2cc(-c3ccccc3)nc21` (configuration not stated), the “activity, negative = inhibition” value was -13.4%.
Turning to `CCc1ccc(N(CC)C(=O)CCn2cnc3onc(-c4ccc(F)cc4)c3c2=O)cc1`, the “activity, negative = inhibition” value was -16.1%.
Regarding `COc1ccccc1C1=Nc2cccc3cccc(c23)N1`, the Potency was 11.2 µM (active).
Take `CCOc1ccc(NC(=O)CCC(=O)N2CC(C)Oc3ccc(C)cc32)cc1` (configuration not stated): the “activity, negative = inhibition” value was -0.975%.
Turning to `Cc1ccccc1OCCSc1nc2ccc(NC(=O)c3ccco3)cc2s1`, the “activity, negative = inhibition” value is 8.23%.
The same measure, in the same setting: to `CC(=O)c1ccc(NS(=O)(=O)c2ccc(-c3cc(C)no3)s2)cc1` belongs 0.58%.
`Cc1ccc(-c2ccc(/C=N/NC(=O)CN3CCOCC3)o2)cc1[N+](=O)[O-]`: the Potency is 15.8 µM (active).
With `Cc1cc(/C=C2/C(=N)N3C(=NC2=O)SN=C3S(C)(=O)=O)c(C)n1-c1ccccc1`, the “activity, negative = inhibition” value was -16.2%.
Regarding `O=C(Nc1ccc2nc(SCC(=O)N3CCCc4ccccc43)sc2c1)c1ccc(Cl)cc1`, the “activity, negative = inhibition” value was -9.33%.
As for `O=C(CCc1nc(CN2CCN(S(=O)(=O)c3ccc(Cl)cc3)CC2)no1)N1CCCCC1`, the “activity, negative = inhibition” value is -2.38%.
Take `Cc1c(C=O)n(C)n(-c2ccccc2)c1=O`: the “activity, negative = inhibition” value is 0.926%.
As to `CCOC(=O)c1[nH]c2ccc(OC)cc2c1NC(=O)CCN1CCN(Cc2ccccc2)CC1`, the “activity, negative = inhibition” value was -7.67%.
As for `O=C(N/N=C/c1ccc2c(c1)OCO2)C(=O)N1CCCC1`, the “activity, negative = inhibition” value was -6.29%.
The same measure, in the same setting: to `CN(Cc1ccccc1)c1ccc(-c2nc(-c3ccccc3)no2)cc1[N+](=O)[O-]` belongs -1.66%; to `O=C(Nc1nc2ccccc2s1)c1ccc2c(c1)OCO2`, -0.597%; to `CCN(CC)c1ccc(NC(=O)CN2C(=O)c3cccnc3Oc3ccc(Cl)cc32)c(C)c1`, -3.19%.
Still for that read-out and setting: to `CCC(=O)Nc1c(C(=O)N2CCN(c3ccc(F)cc3)CC2)oc2ccccc12` belongs -8.2%.
